# Giardia FBPA inh: qHTS Assay for Inhibitors of Fructose-1,6-bisphosphate Aldolase from Giardia Lamblia; A8B2U2; purified Giardia FBPA; Potency, µM (series often up to 59.6 µM), usual class: inhibitors; 290,000 compounds, 0.71% hits; note: nearly all actives have a fitted effect of over 55% in size
# Target sequence (A8B2U2 whole entry, looked up): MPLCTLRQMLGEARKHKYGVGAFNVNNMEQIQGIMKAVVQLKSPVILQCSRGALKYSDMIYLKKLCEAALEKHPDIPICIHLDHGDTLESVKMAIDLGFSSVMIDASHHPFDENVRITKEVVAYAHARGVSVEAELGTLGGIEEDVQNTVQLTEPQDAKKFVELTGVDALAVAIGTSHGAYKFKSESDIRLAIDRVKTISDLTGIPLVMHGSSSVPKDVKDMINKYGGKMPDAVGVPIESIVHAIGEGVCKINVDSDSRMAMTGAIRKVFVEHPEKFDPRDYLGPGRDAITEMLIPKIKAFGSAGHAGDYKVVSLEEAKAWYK
#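 40 nM FBPA preincubated 10 min at RT with compound (up to 57.5 uM final), then substrate plus GAPDH/TPI/NAD/arsenate coupling and diaphorase/resazurin added. Fluorescence read after 20 min at RT, 525/598 nm.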
# Lassa entry inh: qHTS for Inhibitors of binding or entry into cells for Lassa Virus. AID 540256, 2011. 300,000 compounds, 1.2% hits. Potency, µM (series often up to 37.9 µM), usual class: inhibitors. Lassa virus pseudotype entry inhibition, cell reporter; calls by dose curve; tested in HEK293 cells; note: nearly all actives have a fitted effect of over 50% in size
# HCMV inh: qHTS Assay for inhibitors of the human cytomegalovirus (HCMV) | HFF cells, HCMV-luciferase reporter, 72 h; active compounds read low | activity change, negative = inhibition, % at 57.5 µM | 410,000 compounds, 4.5% hits; in the data active = activity change below about -60%; inconclusive = no clear call, values can overlap the other calls; inactive = above about -39%
#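 After 16 h attachment at 37C, HFF cells received test compound and HCMV-luciferase (1 PFU/cell); reporter luminescence read 72 h later, data normalized against buffer-only and known inhibitor Salinomycin.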
# HCV inh: qHTS Assay for Inhibitors of Hepatitis C Virus (HCV) | Huh7.5.1 HCVcc-Cre infection, luciferase reporter, 44 h | Potency, µM (doses to about 41.8 µM), most hits filed as inhibitors | 340,000 compounds, 3.4% hits | AID 651820, 2012
#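 After 44 h co-culture of compound, cells and HCVcc-Cre (~0.5 moi), substrate is added for 15 min at room temperature and luciferase measured over 15 sec. Cells were seeded at 1,000/well and pre-cultured 4 h.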
# MARV entry inh: qHTS for inhibitors of binding or entry into cells for Marburg Virus. Marburg virus pseudotyped entry inhibition, cell reporter. AID 540276, 2011. Potency, µM (highest dose often 37.8 µM), actives largely listed as inhibitors. 300,000 compounds, 1.8% hits; calls by dose curve; tested in HEK293 cells
# FMDV inh: High Throughput Screening for Foot and Mouth Disease Virus Antivirals. FMDV antiviral cell-based qHTS. Potency, µM (titrated, usually from 57.9 µM), actives largely listed as inhibitors. 410,000 compounds, 1.2% hits; calls by dose curve; tested in HEK293T cells; note: read-out not given here; nearly all actives have a fitted effect of over 45% in size
# A number is an active result; n = inactive; u = inconclusive; x = no result given; ! = not confirmed by another sample; [ ] = dose if it differs, or a comment. Most compounds without a hit are left out; they make up all but 8.3% or so of the library. Unless noted, calls come from the whole dose curve; as a rule, active = well fitted curve in the direction sought with a large enough effect; inconclusive = small, poorly fitted or top-dose-only effect, or another doubt; inactive = no such curve, though single readings can be large; an effect the other way counts as inactive or inconclusive.
SMILES,Giardia FBPA inh,Lassa entry inh,HCMV inh,HCV inh,MARV entry inh,FMDV inh
CN1CCN(c2ccc(NC(=O)c3ccc(-c4ccccc4F)o3)cc2)CC1,x,u,n,10µM,u,n
CCOc1ccccc1CN(CCc1ccc2c(c1)OCO2)Cc1ccccn1,u,n,n,n,n,u
Cc1cc(C)cc(NC(=O)Cn2c(=O)n(-c3cc(C)cc(C)c3)c(=O)c3oc4ccccc4c32)c1,x,n,-60.7,x,x,n
CCn1c(=O)cc(OCC(=O)N2CCN(c3ccc(OC)cc3)CC2)c2ccccc21,x,u,-95.1,x,n,n
COc1ccc(NC(=O)CN2c3cccc4cccc(c34)S2(=O)=O)c(OC)c1,n,n,n,u,n,n
COc1cccc(CN2C(=O)N(c3ccc(C)cc3)C(=O)C2CC(=O)Nc2cc(OC)cc(OC)c2)c1 (centres undefined),x,u,u,x,x,n
NC[C@H](O)c1cc(O)c(O)cc1F,x,x,x,x,n,x
Cc1cc(C(=O)CSc2n[nH]c(N)n2)c(C)n1-c1ccccc1,n,n,n,11.2µM,n,n
C=CCOC(=O)N[C@@H](c1ccc(Br)cc1)C(C(C)=O)C(C)=O,n,x,x,x,n,x
O=C(Nc1ccc2nsnc2c1)N1CCCCCC1,n,n,n,n,n,n
CCOc1ccc2[nH]c3c(N4CCc5ccccc5C4)ncnc3c2c1,n,u,n,n,10µM,n
COc1cc(-c2nc3ccc(C)cn3c2NCc2ccccc2)ccc1SC1CCCCC1,x,x,n,n,x,u
Cc1cccc(C)c1OCCn1nc(C(=O)O)c2ccccc2c1=O,n,6.3µM,n,n,10µM,u
CN1C(=O)C2=NC(C3CCCC3)=NC2N(C)C1=O (centres undefined),x,x,x,x,n,x
COc1ccc(OC)c(CN2CCCC(c3nc(-c4ccncc4)ncc3-c3ccccc3C)C2)c1 (centres undefined),x,x,x,x,x,n
CC(C)C[C@H]1COc2c(Cl)cccc2S(=O)(=O)N1,x,n,n,x,x,x
CCOc1ccc(OCC(=O)Nc2ccc(S(N)(=O)=O)cc2)cc1,n,n,u,n,u,n
COc1ccccc1Oc1cn[nH]c1-c1ccc(O)cc1O,n,x,-66,n,x,n
COc1cccc(-c2nn(C)c3sc(C(=O)NCCc4ccc(Cl)cc4)cc23)c1,x,n,u,x,n,n
COc1ccc(S(=O)(=O)NCc2nc(N3CCCC3)c3cccc(C)c3n2)cc1OC,x,x,x,x,x,n
O=C(/C=C/c1ccc([N+](=O)[O-])cc1)c1cccs1,n,x,-76,n,x,n
COc1ccc(Cc2nc3ccc(C(=O)N4CCCC4)cc3o2)cc1OC,n,u,n,u,u,u
CC[n+]1c(/C=C/N(C)c2ccccc2)oc2ccc(F)cc21,u,u,-84.8,u,u,n
CCC(=O)OCCn1c(=O)c2cc3c(=O)n(CCOC(=O)CC)c(=O)c3cc2c1=O,n,n,n,n,n,n
COc1ccc(NC(=O)Nc2ccc3c(c2)C(=O)N([C@H](C)CO)C[C@H](C)[C@H](CN(C)C)OCCCC[C@@H](C)O3)cc1,x,x,n,x,x,x
SMILES,Giardia FBPA inh,Lassa entry inh,HCMV inh,HCV inh,MARV entry inh,FMDV inh
CCc1cc(=O)[nH]c(SCc2nc(-c3cccc(Cl)c3)no2)n1,x,u,n,x,x,n
COCCN1C(=O)C2=C(C1=O)C1N(C)c3ccccc3[C@@]13C[C@@H](CO)N(C(=O)CCC(=O)OC)C3=N2 (some centres undefined),x,x,x,x,n,x
CN(C)c1ncnc2sc(-c3ccccc3)cc12,x,n,n,11.2µM,u,n
Cc1cn(C)c(CC(=O)NCc2ccccc2Cl)c1C(=O)O,x,n,n,x,x,n
CCOC(=O)N/N=C1/C[C@@H](O)[C@@H](O)[C@@H]2[C@@H]3C(=O)N(C(C)(C)C)C(=O)[C@H]3CC[C@@H]12,n[12.9 µM],x,x,x,x,x
O=C(Nc1cccc(F)c1)N1C[C@H]2[C@@H](c3ccccc31)[C@H](CO)N2C(=O)c1cccnc1,x,x,n,x,x,x
CCN(CC)S(=O)(=O)c1ccc(C(=O)Nc2cc(C)on2)cc1,n,u,n,n,n,n
Cc1ccc(C(=O)c2cc([N+](=O)[O-])ccc2N2CC(C)OC(C)C2)cc1 (centres undefined),n,x,n,n,x,n
CN(C(=O)C1CCN(S(=O)(=O)c2cccs2)CC1)C1CCCCC1,n,n,n,n,n,x
N#Cc1ccc(Oc2cccc3cccnc23)c([N+](=O)[O-])c1,n,u,u,n,n,n
O=C(C1COc2ccccc2O1)N1CCN(c2nc3c(F)cccc3s2)CC1 (centres undefined),x,n,n,x,x,n
COc1ccc(-c2cc(-c3ccc(O)cc3)nc(N)c2C#N)cc1OC,n,u,n,u,4.47µM,n
CCc1c(C)sc(NC(=O)c2cc(-c3cc(OC)ccc3OC)on2)c1C#N,n,n,-68,u,u,n
CCCCCCCCNc1ncnc2ccccc12,n,u,x,0.79µM,u,n
CN(C)c1ccc(N=Nc2nc3ccccc3n2C)cc1,n,x,u,10µM,x,3.98µM
O=c1[nH]cnc2c1ncn2-c1ccc(Cl)cc1,x,n,n,n,n,n
COc1ccccc1C(=O)N(CCN(C)C)c1nc2cc(C)cc(C)c2s1,n,x,n,n,x,n
O=C(CSc1ccc(F)cc1)Nc1ccc(Br)cc1,n,x,n,n,x,n
CNc1nc(-c2ccccn2)nnc1-c1ccccc1,u,u,-104.8,u,u,n
COc1cc(/C=C/C(=O)O)cc(Br)c1O,n,n,n,n,n,n
CN1CCN(c2nc(C#N)cc(-c3ccccc3)n2)CC1,n,n,n,10µM,n,n
O=C(c1ccc2c(c1)N(Cc1cccc(Cl)c1)C(=O)c1ccccc1S2(=O)=O)N1CCCCC1,x,u,-72.7,x,x,n
Cc1cc(=O)oc2cc(OCc3c(F)cccc3Cl)ccc12,x,x,n,x,x,x
N#Cc1ccc(C(=O)Nc2nc3ccccc3[nH]2)cc1,n,u,n,n,10µM,n

# Source: PubChem (National Center for Advancing Translational Sciences (NCATS))
